Reference: PubChem BioAssay AID1259343 (VanderVen Lab, College of Veterinary Medicine, Cornell …, 2017)
The campaign covered roughly 6,200 compounds. About 2,900 (47%) were called active. The set was probably picked from earlier hits. The list shows a part of the results. A number with no mark means an inactive call. Rule as the data show it: active = inhibition above about 50%; inactive = the rest.

Test: Mycobacterium tuberculosis growth inhibition, primary screen (AID 1259343)
Conditions: inhibition: at 10 µM, hits give high values; outcome: 10 uM
For `O=c1[nH]c(=S)[nH]nc1-c1ccc(F)c(F)c1`, the inhibition was 80.3% (active). With `CCOC(=O)C(C)Sc1ncnc2c1nnn2-c1ccc(F)cc1` (stereo not given) the inhibition was 60% (active). In the case of `S=c1[nH]nc(SCc2c(Cl)cccc2Cl)s1`, the inhibition is reported as 23.4%. `Cc1ccc(-c2cnn3c(-n4nc(C)cc4C)cc(C)nc23)cc1` gave an inhibition of 47.1%. For `Cc1[nH]ncc1CCCNC(=O)Nc1ccc(Cl)c(Cl)c1`, the inhibition was -9.82%. For `CCCN(CCC)C(=O)c1nn(-c2ccccn2)c2nccc(-c3cccs3)c12`, the inhibition was 41.7%. With `COc1ccc(Cl)cc1C(=O)Nc1cc(-c2cccs2)nn1-c1nc(C(C)C)cc(=O)[nH]1` the inhibition was 101% (active). For `COc1cccc(C(=O)Nc2cc(-c3cccs3)nn2-c2nc(C)cc(=O)[nH]2)c1OC`, the inhibition was 100% (active). In the case of `O=C(CN1CCCC1c1ccsc1)Nc1ccccc1Br` (stereo not given), the inhibition is reported as 41.9%. With `COc1cccc(CC(=O)Nc2ccc3c(c2)CCC3)c1` the inhibition was -43.3%. Work on `CC1=NN(c2ccc(C(=O)N(C)Cc3ccccc3O)cc2)CC1` yielded an inhibition of 23.1%. For `COc1ccc(OCc2cc(C(=O)N3CCCCCC3)no2)c(Cl)c1`, the inhibition was 42%. Compound `CC(C)c1nccc(-c2nccn2CC2(O)CCN(C)CC2)n1` has an inhibition of -4.81%. For `Cc1nc(NCc2ccco2)c2c3c(sc2n1)CCCC3`, the inhibition was 59.1% (active). For `CC(C)CNC(=O)c1cn(Cc2ccc(F)cc2)nc1OCc1ccc(F)cc1`, the inhibition was 13.6%. `O=C1c2cccc3cccc(c23)C(=O)N1CCCCCc1n[nH]c(=S)o1` showed an inhibition of 29.7%. With `CCOc1c(Br)cc(C=CC(=O)c2ccc(F)cc2)cc1OC` the inhibition was -23.1%. `CN1CCC(CNc2ccc3ncc(-c4cccc(OC(F)(F)F)c4)n3n2)CC1` gave an inhibition of 44.6%. In the case of `O=C(Nc1ccc(-c2ccccc2)cc1Cl)C1CC1`, the inhibition is reported as 92.4% (active). In the case of `CC(C)C(C)NC(=O)Nc1nc(-c2ccccc2)ns1` (stereo not given), the inhibition is reported as 83.1% (active). With `Brc1ccc(-c2ccc(Br)cc2)cc1` the inhibition was 38.3%. With `Cc1ccccc1CNCc1cn(-c2ccccc2)nc1-c1ccc2c(c1)OCO2` the inhibition was 60.9% (active). With `CCCNc1nc(SC)nc2c1cnn2CCNC(=O)c1c(F)cccc1Cl` the inhibition was 60.4% (active). With `CCN=c1scc(-c2ccc(Br)s2)n1N=CC1CCCCC1` the inhibition was 36%. Work on `COc1ccccc1Cn1c(C)c(C(=O)NCc2ccccc2C(F)(F)F)sc1=O` yielded an inhibition of 15.1%. Compound `c1cc(-c2nc3cc(Oc4ccc5oc(-c6ccncc6)nc5c4)ccc3o2)ccn1` has an inhibition of 32.7%. In the case of `CCN1C(=O)SC(Nc2ccc(C)c(Cl)c2)C1=O` (stereo not given), the inhibition is reported as 96.3% (active). For `O=[N+]([O-])c1ccc(NN=C2CCCCCCC2)cc1`, the inhibition was 88.4% (active). For `O=C1CSC(=NN=Cc2cc(Br)ccc2O)N1`, the inhibition was 102% (active). With `COCc1nnc(NS(=O)(=O)c2ccc(Br)cc2)s1` the inhibition was “inactive”. In the case of `O=C1OC2(CCCCC2)OC(=O)C1=CNc1ccc2ccccc2c1`, the inhibition is reported as 48.9%. Work on `NC(=O)CC1CCN(Cc2noc(Cc3ccc(Br)cc3)n2)CC1` yielded an inhibition of 24.6%. For `Cc1ccc(Cc2nsc(N3CCN(c4cccc(C(F)(F)F)c4)CC3)n2)cc1`, the inhibition was 24.1%. In the case of `CCOC(=O)C(C)Sc1ncnc2c1nnn2Cc1ccc(F)cc1` (stereo not given), the inhibition is reported as 64.3% (active). In the case of `S=C(SC1OCCOC1SC(=S)N1CCOCC1)N1CCOCC1` (stereo not given), the inhibition is reported as 99.8% (active). Work on `CN(C)c1c(Cl)cccc1NC(=O)NCc1ccoc1` yielded an inhibition of 40.8%. With `C=CCn1c(SC(C)c2nc3sc(C)c(C)c3c(=O)[nH]2)nnc1C1CCCCC1` (stereo not given) the inhibition was 0.9%. Work on `Cc1nc2ccc(I)cn2c1C=NNc1ccc(Cl)cc1` yielded an inhibition of 17.7%. For `COc1ccc(-c2nn(-c3ccccc3)cc2CN2CCN(c3cnccn3)CC2)c(F)c1`, the inhibition was 62.9% (active). In the case of `COCC(=O)N1CCC(C(=O)Nc2cccc(-c3cccc(Cl)c3)c2)CC1`, the inhibition is reported as “inactive”. With `CC1CCN(S(=O)(=O)N2CCCC(c3cc4ccccc4[nH]3)C2)CC1` (stereo not given) the inhibition was 73.2% (active). With `CC(C)c1ccc(CCNC(=O)CNc2ccc(C#N)c(Cl)c2)cc1` the inhibition was 2.06%. `c1ccc(C2=NN3C(C2)c2ccccc2OC32CCCC2)cc1` (stereo not given) gave an inhibition of 32%. With `O=C1CC(c2ccc(Br)s2)c2cnn(C3CCCC3)c2N1` (stereo not given) the inhibition was 31.2%. In the case of `CCCCCCCC(C)=NNc1nc2ccccc2s1`, the inhibition is reported as “inactive”. With `O=C(NCCNc1cccc(C(F)(F)F)n1)c1ccc(O)cc1` the inhibition was 73.2% (active). With `Oc1c(N=Nc2ccc3c(c2)OCCO3)sc2ccccc12` the inhibition was 38.8%. In the case of `O=C(COc1cccc2cccnc12)NCC1CCCCC1`, the inhibition is reported as 89.7% (active). In the case of `NC(=O)c1c(NC(=O)CC23CC4CC(CC(C4)C2)C3)sc2c1CCC2`, the inhibition is reported as 70.6% (active). In the case of `CCC(C(=O)c1ccc2ncccc2c1)c1ccccc1` (stereo not given), the inhibition is reported as 58.2% (active). With `O=c1[nH]c2ccc(-c3csc(-c4ccc(F)cc4)n3)cc2o1` the inhibition was 39.4%. For `CC1(C(=O)Nc2ccc(F)c(-n3cccc3)c2)CCOCC1`, the inhibition was 49.2%. In the case of `Cc1sc2nc[nH]c(=S)c2c1-c1ccccc1`, the inhibition is reported as 87.7% (active). In the case of `COc1ccc(OCc2nc(CSCc3ccc(F)cc3)cs2)cc1`, the inhibition is reported as 50.8% (active). For `O=C(CCl)Nc1cc2c(cc1Br)OCCO2`, the inhibition was 94.1% (active). In the case of `CC(=O)/C(=N/Nc1ccc(C)cc1)N1CCOCC1`, the inhibition is reported as 94.7% (active). With `Clc1cc2c(c(CSc3nnc(-c4ccco4)o3)c1)OCOC2` the inhibition was 86.3% (active). Work on `CCc1cc(-c2n[nH]c(C)c2-c2nc3ccccc3s2)c(O)c(CN2CCN(C)CC2)c1O` yielded an inhibition of 10.5%. With `O=C(c1cc(COc2ccc3c(c2)CCCC3)on1)N1CCCCO1` the inhibition was 92.2% (active). With `Cc1ccc(-n2cc(-c3ccccc3)c3c(NCCCO)ncnc32)cc1Cl` the inhibition was “inactive”. With `Cc1nn(-c2ccccc2)c2[nH]cc(C(=O)NCc3ccccc3)c(=O)c12` the inhibition was 51.6% (active). `c1ccc2sc(CSc3ncnc4sccc34)nc2c1` gave an inhibition of 35%. Compound `O=C(Cc1cccs1)Nc1ncc(Cc2ccc(F)c(F)c2)s1` has an inhibition of 44.8%. For `CCOc1ccc(-n2ccnc(NCc3cccs3)c2=O)cc1`, the inhibition was 71.3% (active). `O=C(O)CCC1NCC2CC1CN1CCCCC21` (stereo not given) gave an inhibition of 1.66%.
